According to PubChem BioAssay (NCATS):
Inconclusive results are not listed. A call without a number means that no potency is given here. Activity calls are given as the source filed them. The call rests on the fitted dose curve; in most records, active means well fitted inhibition curve with a large enough effect; inconclusive means small, poorly fitted or top-dose-only effect; inactive means flat fitted curve, though single readings scatter.

How the values were obtained:
Assay in all cases: qHTS profiling for inhibitors of Plasmodium falciparum proliferation (AID 504749); further: nearly all actives have a fitted effect of over 60% in size
Conditions in all cases: P. falciparum in erythrocytes, SYBR Green DNA, 72 h; series mostly up to 28.7 µM
[1] = tested on: CP286
In short: (§1)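 Readout was DNA-dye fluorescence from lysed cultures, ex 485/em 535 nm. Parasitized red cells had grown 72 h with compound; data scaled between 0.29 uM artemisinin and DMSO wells and corrected using vehicle-only plates.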

[2] = tested on: CP291
In short: as §1

[3] = tested on: CP297
In short: as §1

[4] = tested on: CP305
In short: as §1

[5] = tested on: CP315
In short: as §1

[6] = tested on: CP325
In short: as §1

[7] = tested on: CP329
In short: as §1

[8] = tested on: CP335
In short: as §1

[9] = tested on: DFO2036
In short: as §1

[10] = tested on: DIV14
In short: as §1

[11] = tested on: DIV17
In short: as §1

[12] = tested on: DIV30
In short: as §1

[13] = tested on: Dd2
In short: as §1

[14] = tested on: ECU
In short: as §1

[15] = tested on: FAB9
In short: as §1

[16] = tested on: GB4
In short: as §1

[17] = tested on: HB3
In short: as §1

[18] = tested on: ICS
In short: as §1

[19] = tested on: JCK
In short: as §1

[20] = tested on: N140
In short: as §1
Potency means the concentration at half of the fitted maximal effect.

| SMILES | Potency [1] | Potency [2] | Potency [3] | Potency [4] | Potency [5] | Potency [6] | Potency [7] | Potency [8] | Potency [9] | Potency [10] | Potency [11] | Potency [12] | Potency [13] | Potency [14] | Potency [15] | Potency [16] | Potency [17] | Potency [18] | Potency [19] | Potency [20] |
| --- | --- | --- | --- | --- | --- | --- | --- | --- | --- | --- | --- | --- | --- | --- | --- | --- | --- | --- | --- | --- |
| CN1CCN2c3ccccc3Cc3ccccc3C2C1 (centres undefined) | inactive | inactive | inactive | inactive | inactive | inactive | inactive | inactive | inactive | inactive | inactive | inactive | inactive | inactive | inactive | inactive | inactive | inactive | inactive | inactive |
| CC(CCc1ccc(O)cc1)NCCc1ccc(O)c(O)c1 (centres undefined) | inactive | inactive | inactive | inactive | inactive | inactive | inactive | inactive | inactive | inactive | inactive | inactive | – | inactive | inactive | inactive | inactive | inactive | inactive | inactive |
| CN(C)c1nc(N(C)C)nc(N(C)C)n1 | inactive | inactive | inactive | inactive | inactive | inactive | inactive | inactive | inactive | inactive | inactive | inactive | inactive | inactive | inactive | inactive | inactive | inactive | inactive | inactive |
| NCCCCCC(=O)O | inactive | inactive | inactive | inactive | inactive | inactive | inactive | inactive | inactive | inactive | inactive | inactive | inactive | inactive | inactive | inactive | inactive | inactive | inactive | inactive |
| Cn1c(=O)c2c(ncn2C)n(C)c1=O | inactive | inactive | inactive | inactive | inactive | inactive | inactive | inactive | inactive | inactive | inactive | inactive | inactive | inactive | inactive | inactive | inactive | inactive | inactive | inactive |
| COc1cc2c(c(OC)c1OC)-c1ccc(OC)c(=O)cc1[C@@H](NC(C)=O)CC2 | inactive | inactive | inactive | inactive | inactive | inactive | inactive | – | inactive | inactive | inactive | inactive | inactive | inactive | inactive | inactive | inactive | inactive | inactive | inactive |
| COc1ccccc1N1CCN(CC(O)COc2cccc3ccccc23)CC1 (centres undefined) | inactive | inactive | inactive | inactive | inactive | inactive | inactive | inactive | inactive | – | – | inactive | inactive | inactive | inactive | – | inactive | – | inactive | inactive |
| NC(=O)NO | inactive | inactive | inactive | inactive | inactive | inactive | inactive | inactive | inactive | – | inactive | inactive | inactive | inactive | inactive | inactive | inactive | inactive | inactive | inactive |
| CN1C(C(=O)Nc2ccccn2)=C(O)c2ccccc2S1(=O)=O | inactive | inactive | inactive | inactive | inactive | inactive | inactive | inactive | inactive | inactive | inactive | inactive | inactive | inactive | inactive | inactive | inactive | inactive | inactive | inactive |
| CC(=O)OCC(CCn1cnc2cnc(N)nc21)COC(C)=O | inactive | inactive | inactive | inactive | inactive | inactive | inactive | inactive | inactive | inactive | inactive | inactive | inactive | inactive | inactive | inactive | inactive | inactive | inactive | inactive |
| CC(C)(Oc1ccc(C2CC2(Cl)Cl)cc1)C(=O)O (centres undefined) | inactive | inactive | inactive | inactive | inactive | inactive | inactive | inactive | inactive | inactive | inactive | inactive | inactive | inactive | inactive | inactive | inactive | inactive | inactive | inactive |
| Clc1ccccc1C(c1ccccc1)(c1ccccc1)n1ccnc1 | 1580 nM (active) | 2030 nM (active) | 455 nM (active) | 5100 nM (active) | 2030 nM (active) | 1810 nM (active) | 2870 nM (active) | 1280 nM (active) | 708 nM (active) | 455 nM (active) | 287 nM (active) | 228 nM (active) | 708 nM (active) | 158 nM (active) | 1780 nM (active) | 809 nM (active) | 501 nM (active) | 126 nM (active) | 708 nM (active) | 224 nM (active) |
| CCCNCC(O)COc1ccccc1C(=O)CCc1ccccc1 (centres undefined) | 1580 nM (active) | 4260 nM (active) | 3790 nM (active) | 4260 nM (active) | 4780 nM (active) | 4260 nM (active) | 6750 nM (active) | 3010 nM (active) | 1000 nM (active) | – | 536 nM (active) | 1690 nM (active) | 1000 nM (active) | 708 nM (active) | 1780 nM (active) | 675 nM (active) | 2000 nM (active) | 251 nM (active) | 3550 nM (active) | 355 nM (active) |
| CC(C)Cc1ccc(C(C)C(=O)O)cc1 (centres undefined) | inactive | inactive | inactive | inactive | inactive | inactive | inactive | inactive | inactive | inactive | inactive | inactive | inactive | inactive | inactive | inactive | inactive | inactive | inactive | inactive |
| N[C@@H](Cc1c[nH]c2ccc(O)cc12)C(=O)O | inactive | inactive | inactive | inactive | inactive | inactive | inactive | inactive | inactive | inactive | inactive | inactive | inactive | inactive | inactive | inactive | inactive | inactive | inactive | inactive |
| Cc1cc(C(C)(C)C)c(O)c(C)c1CC1=NCCN1 | inactive | inactive | inactive | inactive | inactive | inactive | inactive | inactive | inactive | inactive | inactive | inactive | inactive | inactive | inactive | inactive | inactive | inactive | inactive | inactive |
| Cc1cnc(C(=O)NCCc2ccc(S(=O)(=O)NC(=O)NC3CCCCC3)cc2)cn1 | inactive | inactive | inactive | inactive | inactive | inactive | inactive | inactive | inactive | inactive | inactive | inactive | inactive | inactive | inactive | inactive | inactive | inactive | inactive | inactive |
| Nc1nnc(-c2cccc(Cl)c2Cl)c(N)n1 | inactive | inactive | inactive | inactive | inactive | inactive | inactive | inactive | inactive | inactive | inactive | – | inactive | inactive | inactive | inactive | inactive | inactive | inactive | inactive |
| Cc1ccc(C(=O)Nc2ccc(S(=O)(=O)O)c3cc(S(=O)(=O)O)cc(S(=O)(=O)O)c23)cc1NC(=O)c1cccc(NC(=O)Nc2cccc(C(=O)Nc3cc(C(=O)Nc4ccc(S(=O)(=O)O)c5cc(S(=O)(=O)O)cc(S(=O)(=O)O)c45)ccc3C)c2)c1 | inactive | inactive | inactive | inactive | inactive | inactive | inactive | inactive | inactive | inactive | inactive | inactive | inactive | inactive | inactive | inactive | inactive | inactive | inactive | inactive |
| NC(=O)OCC(COC(N)=O)c1ccccc1 | inactive | inactive | inactive | inactive | inactive | inactive | inactive | – | inactive | inactive | inactive | inactive | inactive | inactive | inactive | inactive | inactive | inactive | inactive | inactive |
| COc1ccccc1OCC(O)CN1CCN(CC(=O)Nc2c(C)cccc2C)CC1 (centres undefined) | inactive | inactive | inactive | inactive | inactive | inactive | inactive | inactive | inactive | inactive | inactive | inactive | inactive | inactive | inactive | inactive | inactive | inactive | inactive | inactive |
| CC(C)(C)C(=O)Oc1ccc(S(=O)(=O)Nc2ccccc2C(=O)NCC(=O)O)cc1 | inactive | inactive | inactive | inactive | inactive | inactive | inactive | inactive | inactive | inactive | inactive | inactive | inactive | – | inactive | inactive | inactive | inactive | inactive | inactive |
| NS(=O)(=O)c1cc2c(cc1Cl)NCNS2(=O)=O | inactive | inactive | inactive | inactive | inactive | inactive | inactive | inactive | inactive | inactive | inactive | inactive | inactive | inactive | inactive | inactive | inactive | inactive | inactive | inactive |
| C[C@](N)(Cc1ccc(O)c(O)c1)C(=O)O | inactive | inactive | inactive | inactive | inactive | inactive | inactive | inactive | inactive | inactive | inactive | inactive | inactive | inactive | inactive | inactive | inactive | inactive | inactive | inactive |
| CC(C)C(=O)Nc1ccc([N+](=O)[O-])c(C(F)(F)F)c1 | inactive | inactive | inactive | inactive | inactive | inactive | inactive | inactive | inactive | inactive | inactive | inactive | inactive | inactive | inactive | inactive | inactive | inactive | inactive | inactive |
